# Source: PubChem BioAssay
# PLK1 PBD block: inhibitors of human PLK1 polo-box domain binding; actives 2.8% (n = 360,000); Potency, µM, for inactives: max response, negative = inhibition, most hits filed as inhibitors; P53350; Plk1 PBD binding of FITC phosphopeptide, fluorescence polarization; note: potency is the fitted concentration of half-maximal effect; series mostly up to about 57 µM; % is set by controls: 0 for no effect and ±100 for the full control effect; nearly all actives have a fitted effect of over 65% in size
# VDR inhibitor: vitamin D3 receptor (human) inhibition; P11473; VDR-SRC2-3 peptide fluorescence polarization, 2 h; Potency, µM, without a hit: max response, negative = inhibition, usual class: inhibitors; actives 0.93% (n = 400,000); AID 504847; note: potency is the fitted concentration of half-maximal effect; % is set by controls: 0 for no effect and ±100 for the full control effect
#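 Signal is fluorescence polarization, reporting how far test compounds block the interaction of VDR with the SRC2-3 coregulator peptide after a 2 h room-temperature incubation.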
# PI4K2A inh: PI4K2A (human) kinase inhibition; Q9BTU6; actives 0.13% (n = 420,000); activity change, negative = inhibition, % at 76.9 µM; purified PI4K2A, ADP-Glo luminescence, 1 h; hits give low values; in the data active = activity change below about -50%; inconclusive = mostly about -30% to -49%;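 note: -100% = wells without enzyme as full effect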
#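 Compounds are screened against recombinant PI4K2A using PI as substrate and ATP, the latter dispensed at 300 microM. Reactions run one hour at ambient temperature before ADP-Glo detection; full inhibition defined by wells lacking enzyme.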
# KAT2A inh: blocks human GCN5L2 histone acetyltransferase. Q92830. GCN5L2 HAT assay, ThioGlo1 CoA-SH fluorescence. Potency, µM (highest dose often 58.9 µM), without a hit: top-dose activity change, negative = inhibition, usual class: inhibitors. actives 0.21% (n = 390,000). AID 504327; note: potency is the fitted concentration of half-maximal effect; % is set by controls: 0 for no effect and ±100 for the full control effect
# Target sequence (Q92830 whole entry, looked up): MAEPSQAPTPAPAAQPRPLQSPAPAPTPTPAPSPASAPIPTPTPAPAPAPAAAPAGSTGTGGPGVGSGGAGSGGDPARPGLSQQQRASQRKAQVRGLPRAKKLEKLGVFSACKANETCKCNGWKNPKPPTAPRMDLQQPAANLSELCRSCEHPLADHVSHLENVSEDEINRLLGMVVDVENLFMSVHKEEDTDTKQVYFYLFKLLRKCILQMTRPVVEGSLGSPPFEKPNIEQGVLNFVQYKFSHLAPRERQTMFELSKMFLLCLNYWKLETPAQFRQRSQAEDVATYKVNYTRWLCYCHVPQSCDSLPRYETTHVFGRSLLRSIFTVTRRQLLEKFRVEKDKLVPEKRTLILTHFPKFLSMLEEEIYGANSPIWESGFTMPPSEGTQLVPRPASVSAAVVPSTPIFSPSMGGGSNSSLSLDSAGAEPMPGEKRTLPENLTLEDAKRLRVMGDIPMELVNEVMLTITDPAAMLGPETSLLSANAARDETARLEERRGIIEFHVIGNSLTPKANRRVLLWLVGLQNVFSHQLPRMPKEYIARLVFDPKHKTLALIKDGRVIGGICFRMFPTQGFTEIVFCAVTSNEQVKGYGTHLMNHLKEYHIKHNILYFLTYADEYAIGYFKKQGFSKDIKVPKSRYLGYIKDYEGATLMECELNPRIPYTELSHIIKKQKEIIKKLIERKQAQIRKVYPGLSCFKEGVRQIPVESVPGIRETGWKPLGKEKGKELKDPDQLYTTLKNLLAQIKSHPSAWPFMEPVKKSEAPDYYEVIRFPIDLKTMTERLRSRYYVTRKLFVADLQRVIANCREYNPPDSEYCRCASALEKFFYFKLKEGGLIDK
#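 Compounds, pin-transferred from DMSO stocks, meet 20nM GCN5L2 for 15 min before the reaction begins with H3(1-25) peptide (75uM) and acetyl-CoA (70uM). Thiol-reactive ThioGlo1 reports CoA release over 20 min at room temperature.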
# GLS inhibitor: blocks human kidney-isoform glutaminase activity | actives 0.21% (n = 410,000) | AID 624170 | GLS enzymatic activity, qHTS titration | Potency, µM (top dose mostly 45.5 µM), without a hit: top-dose activity change, negative = inhibition, actives largely listed as inhibitors; note: potency is the fitted concentration of half-maximal effect; % is set by controls: 0 for no effect and ±100 for the full control effect
#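 Two-point fluorescence kinetic (t0, 30 min RT) for hKGA; glutamate detected via glutamate oxidase–HRP–Amplex Red. Substrate: 1 mM L-glutamine solution; buffer 45 mM KH2PO4, pH 8.2.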
# USP1-UAF1 confirm: validation of human USP1/UAF1 inhibitors; shares compounds with VDR inhibitor; Ub-Rhodamine cleavage, fluorescence kinetic read; Potency, µM (top dose mostly 114 µM), inactives show at the highest dose activity change, negative = inhibition, usual class: inhibitors; actives 50% (n = 50); AID 540327
# VDR confirm: confirmation of human vitamin D receptor inhibitors; shares compounds with VDR inhibitor; VDR-coactivator inhibition assay, qHTS confirmation; Potency, µM, most hits filed as inhibitors; actives 89% (n = 840); AID 602199; note: potency is the fitted concentration of half-maximal effect
# VDR FP fluor: VDR (human) coactivator binding inhibition, fluorescein polarization. VDR-coactivator binding, fluorescein fluorescence polarization. shares compounds with VDR inhibitor. Potency, µM (top dose mostly 57.1 µM), for inactives: top-dose activity change, negative = inhibition, hits mostly inhibitors. actives 48% (n = 840); note: potency is the fitted concentration of half-maximal effect
# VDR bla: inhibits human VDR in beta-lactamase reporter cells. shares compounds with VDR inhibitor. VDR beta-lactamase reporter cells, FRET ratio; cells co-treated with VDR agonist LG190178. Potency, µM (highest dose often 46.1 µM), without a hit: at the top dose activity change, negative = inhibition, most hits filed as inhibitors. actives 23% (n = 840). AID 602202; note: potency is the fitted concentration of half-maximal effect; % is set by controls: 0 for no effect and ±100 for the full control effect
# VDR viability: cell toxicity, VDR inhibitor hit counter-screen; shares compounds with VDR inhibitor; cytotoxicity counter-screen, cell viability, qHTS; Potency, µM (highest dose often 48.3 µM), for the others: at the highest dose activity change, negative = cytotoxicity, hits mostly cytotoxic; actives 18% (n = 840); AID 602204;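 note: potency is the fitted concentration of half-maximal effect; plate controls were DMSO for no effect and high-concentration cycloheximide for full effect; nearly all actives have a fitted effect of over 75% in size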
# * hit, by the source's call; ? = inconclusive; . = no result given. This is a sample that favours compounds with a hit; in the whole collection about 3.1% have one here. Unless noted, calls come from the whole dose curve; as a rule, active = well fitted curve in the direction sought with a large enough effect; inconclusive = small, poorly fitted or top-dose-only effect, or another doubt; inactive = no such curve, though single readings can be large; an effect the other way counts as inactive or inconclusive.
SMILES,PLK1 PBD block,VDR inhibitor,PI4K2A inh,KAT2A inh,GLS inhibitor,VDR confirm,VDR FP fluor,VDR bla,VDR viability,others
O=C(CCS(=O)(=O)c1nc(-c2cccs2)cc(C(F)(F)F)n1)Nc1ccc(F)c(Cl)c1,.,22µM*,3,-2%,0%,3.2*,3.5µM*,?,?,
CCSc1ncc(Cl)c(C(=O)Nc2ccc(S(=O)(=O)N(C)c3ccccc3)cc2)n1,.,28%,-1,-7%,-3%,.,.,.,.,
CCS(=O)(=O)c1ncc(Cl)c(C(=O)Nc2ccc(S(=O)(=O)N(C)c3ccccc3)cc2)n1,?,?,-13,-17%,?,4.5*,?,?,7.5µM*,
COc1ccc(C(c2ccc(OC)cc2)N2CCN(C(=O)c3noc(C)c3[N+](=O)[O-])CC2)cc1,.,.,-1,.,.,.,.,.,.,
O=C1ON=C(c2ccccc2)/C1=C/c1ccc(O)cc1,1.7µM*,35µM*,-9,-29%,38%,11*,?,?,?,
O=C1c2ccccc2C(Nc2ccc3c(c2)OCO3)N1Cc1ccc2c(c1)OCO2 (centres undefined),-1%,5%,-1,1%,-2%,.,.,.,.,
Cc1ccc2c(nc3s/c(=C\c4ccc(-c5ccccc5C(=O)O)o4)c(=O)n32)c1C,-20%,-14%,-4,-9%,?,.,.,.,.,
C=CCN1C(=O)[C@H](CC(=O)NCC2CCCCC2)[C@@]2(C(=O)OCC)CCCC=C12,.,.,-2,.,.,.,.,.,.,
CC1=NN(c2ccccc2)C(=O)/C1=C/c1ccc(Cl)cc1,1.9µM*,79µM*,?,-28%,-13%,15*,?,5%,9%,
S=C(Nc1ccc(Cl)cc1)c1nc2ccccc2s1,-14%,-12%,-7,1%,4%,.,.,.,.,
CC(=O)Nc1sc2c(c1C#N)CCC(C)C2 (centres undefined),-16%,-7%,-2,2%,1%,.,.,.,.,
COC1=C(OC)C(=O)c2ccccc2C1=O,.,35µM*,-24,0%,.,.,.,.,.,USP1-UAF1 confirm=30µM*
Cc1ccccc1-c1nc(CS(=O)CC(=O)NC2CCCCC2)c(C)o1 (centres undefined),-16%,-4%,1,0%,2%,.,.,.,.,
Nc1nc(O)c(N=Nc2ccc(S(N)(=O)=O)cc2)c(=O)[nH]1,0%,-13%,4,-8%,-10%,.,.,.,.,
Cc1ccc(S(=O)(=O)N[C@@H](Cc2ccccc2)C(=O)CCl)cc1,?,5.6µM*,34,-19%,21%,9.5*,7.1µM*,18µM*,?,USP1-UAF1 confirm=47µM*
NC(=O)NCCC1=CCCCC1,-4%,0%,-1,-5%,-2%,.,.,.,.,
C[C@H](Cc1nc2c(cnn2-c2ccccc2Cl)c(=O)[nH]1)C(F)(F)F,.,?,.,17%,.,.,.,.,.,
